Holding throughout (experiment): NCI-60 one-dose screen, 48 h (100 = growth as untreated, 0 = no growth, -100 = all killed)
Test [1] deals with DU-145 prostate. The note with it: 10 µM unless noted.
In test [2] the test system is K-562 leukemia. The following applies: 10 µM unless noted.
The subject of test [3] is MALME-3M melanoma. The following applies: 10 µM unless noted.
Test [4] relates to MDA-MB-231 breast. The note with it: 10 µM unless noted.
In test [5] the test system is RXF 393 renal. The note with it: 10 µM unless noted.
The test system of test [6] is SF-268 CNS. The note with it: 10 µM unless noted.
The test system of test [7] is SF-295 CNS. The note with it: 10 µM unless noted.
Test [8] concerns SF-539 CNS. The note with it: 10 µM unless noted.
For test [9], the system named is M14 melanoma. The note with it: 10 µM unless noted.
Test [10] concerns UACC-257 melanoma. The note with it: 10 µM.

Compounds without any hit were thinned out: in the full panel of roughly 83,000, 20% have a hit.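 Values shown are percent growth following 48 h exposure of cells in 96-well plates to a single concentration of compound; below 10 was considered active.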 A number with no mark means an inactive call. Calls of active or inactive are those of the source.

With `CC/C=C\C/C=C\C[C@H](O)C/C=C1/C(=O)C=C[C@H]1C/C=C\CCC(=O)OC`, the growth is 46% [8.25 µM] in test [1]; 5.45% [8.25 µM] (active) in test [2]; 41.6% [8.25 µM] in test [3]; 21% [8.25 µM] in [4]; 21.3% [8.25 µM] in test [5]; 20.6% [8.25 µM] in [6]. Moreover, the values for the growth in [7], in test [8] and in test [9] were 82.4% [8.25 µM], 17% [8.25 µM] and 12.7% [8.25 µM], respectively.
Turning to `O=C1NC(Cc2c[nH]c3ccccc23)C(=O)N1Cc1ccc(Cl)cc1` (configuration not stated), the growth in test [1] was 116%; in [2], 83.9%; in test [3], 105%; in test [4], 101%; in [5] it was 116%; in test [6], 106%. Moreover, the figures for the growth in [7], in test [8] and in test [9] were 82.3%, 106% and 110%, respectively.
For `O=P([O-])(O)OP(=O)([O-])O.[NH-][C@H]1CCCC[C@@H]1[NH-].[OH-].[OH-].[Pt+4]`, the growth in test [1] is 109%; in test [2], 110%; in [3], 111%; in test [4], 107%; in [5], 115%; in test [6], 101%. Moreover, the growth in test [7] is 87.1%; in test [8], 105%; in [9], 120%.
`Cc1oc2nc[nH]c(=O)c2c1C(=O)/C=C/c1ccc(Cl)cc1Cl`: the growth was 78.2% in [1]; 17.8% in test [2]; 99.9% in test [3]; 89% in test [4]; 94.6% in test [6]; 104% in test [7]. The growth in test [8] was 93.3%; in test [9], 93.9%.
Regarding `COc1ccc(OC)c(NC(=O)c2cc(S(=O)(=O)N3CCc4ccccc43)ccc2OC)c1`, the growth in test [1] is 84.9%; in test [2] it was 103%; in test [3], 111%; in test [4], 71.8%; in test [6], 95.9%; in test [7], 73.4%. The growth in test [8] was 82.9%; in test [9] it was 98.8%.
`CC(=O)Nc1nc(C(=O)N2N=C(C)/C(=C/c3cccs3)C2=O)cs1`: the growth in test [1] is 99.4%; in [2] it was 102%; in [3], 86%; in test [4], 111%; in test [6], 107%; in [7], 106%. For the same molecule, the growth in test [8] is 103%; in [10] it was 91.7%; in test [9], 101%.
On to `Cc1cc(Nc2nc(C(=O)Nc3ccccc3)nc3ccccc23)n[nH]1`, for which the growth is 66.2% in test [1]; 48.7% in test [2]; 61.5% in test [3]; 85.4% in test [4]; 71% in [6]; 53.9% in [7]. For the same molecule, the results for the growth in test [8], in test [10] and in [9] were 78.7%, 83% and 50.9%, respectively.
With `C#CCN1C(=O)/C(=c2\sc3n(c2=O)C2C(NN=3)N(CC)C(=O)N2CC)c2ccccc21` (configuration not stated), the growth is 14.8% in [1]; 7.6% (active) in test [2]; 43.6% in test [3]; 21% in test [4]; 50% in test [6]; -13% (active) in test [7]. The growth is -39.7% (active) in test [8] and 26.1% in test [9].
Regarding `CCN1C(=O)N(CC)C2Nn3c(s/c(=C\c4cccc(F)c4)c3=O)=NC21` (configuration not stated), the growth in test [1] was 59.1%; in test [2], 26.8%; in test [3] it was 72.3%; in [4], 66.5%; in test [6], 76.1%; in test [7], 61.1%. The growth is 68.3% in [8] and 89.6% in test [9].
In the case of `COc1ccc(OC)c(/C=C2\Oc3cc(OCCN4CCCC4)ccc3C2=O)c1`, the growth in [1] was 96.5%; in test [2], 3.51% (active); in test [3], 104%; in test [4] it was 84.6%; in test [6], 93.7%; in test [7] it was 101%. For the same molecule, the growth in test [8] is 84.7%; in test [9], 98.4%.
For `COC(=O)c1ccc2nc(-c3cc4ccccc4n3C)n(CCCCOc3cc4c(cc3OC)C(=O)N3CCC[C@H]3C=N4)c2c1`, the growth in test [1] was 22.1%; in test [2], 44.6%; in [3] it was -80.1% (active); in test [4] it was -14.7% (active); in test [6], 1.79% (active); in test [7], -26.7% (active). For the same molecule, the growth in test [8] is -13.8% (active); in test [9], -12.7% (active).
On to `CC(=O)Nc1nc(C(=O)N2N=C(C)/C(=C/c3ccccc3)C2=O)cs1`, for which the growth in test [1] was 111%; in test [2], 98.4%; in test [3] it was 96.8%; in [4] it was 113%; in test [6], 105%; in test [7], 108%. Further, the figures for the growth in test [8], in [10] and in test [9] were 97.2%, 104% and 95.2%, respectively.
Consider `CCn1cc(C2NC(=O)c3cc(F)ccc3N2)c2cccc(Cl)c21` (configuration not stated), for which the growth in [1] was 11.6%; in test [2] it was 5.32% (active); in test [3] it was 53.7%; in [4], 19%; in test [6] it was 41.2%; in [7], 10.4%. In addition, the growth in test [8] is -26.6% (active); in test [9], 1.23% (active).
Consider `O=C(Nc1cc(C(F)(F)F)cc(C(F)(F)F)c1)Nc1ccc(OCc2nnc(-c3ccc(Cl)cc3)o2)c(F)c1`, for which the growth is 23.8% in [1]; 16.1% in test [2]; -3.82% (active) in test [3]; -17% (active) in test [4]; 25.6% in [6]; 8.71% (active) in test [7]. The growth in [8] was 10.5%; in [10], 2.65% (active); in [9], 18.6%.
Consider `CC(C)(C)c1cc(-c2nc3ccc(N4CCN(CCO)CC4)cc3[nH]2)cc(C(C)(C)C)c1O`, for which the growth in test [1] was 70.5%; in test [2], -24.2% (active); in [3], -26.4% (active); in test [4], 39.2%; in test [6], 68.3%; in test [7] it was 98.2%. Further, the growth in test [8] was 55.3%; in test [9], -40.5% (active).

These data come from PubChem BioAssay (NCI).
